High-throughput results: PubChem, several laboratories
KLF5 inh: suppresses KLF5 promoter-driven expression; inhibition, % at 5 µM; DLD-1 KLF5 promoter-luciferase reporter, luminescence; hit rate 0.23% among 290,000;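 active = inhibition above a per-plate limit of that plate's mean compound inhibition plus 3 SD, cut at about 60% in these data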;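 note: higher means less KLF5 promoter-driven luciferase light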
aSyn 5UTR inh: 5' untranslated region of α-synuclein, MLPCN primary screen | alpha-synuclein 5'UTR reporter, inhibitor activity | hit rate 0.82% among 300,000 | inhibition, % (tested at 7.5 µM); in the data active = inhibition above about 60%; inconclusive = no clear call, values can overlap the other calls;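 note: H4 neuroglioblastoma cells stably carrying SNCA 5'UTR luciferase fusion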
APP 5UTR inh: APP translation inhibition; SH-SY5Y APP 5'UTR-luciferase reporter, luminescence; inhibition, % at 2 µM; hit rate 0.82% among 190,000;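 active = inhibition above a set limit, derived from the sample mean plus 3 SD, cut at about 45% in these data; inconclusive = one replicate passes the limit while the other fails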
IEC-6 tox: IEC-6 cytotoxicity, counter-screen for KLF5 inhibitors. hit rate 0.78% among 290,000. inhibition, % at 5 µM. luminescence viability
BaF3 parental: parental Ba/F3 viability inhibition as JAK2V617F counter-screen; CellTiter-Glo ATP luminescence; inhibition, % at 5.6 µM; hit rate 1.1% among 220,000;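 active = inhibition above a per-campaign cutoff, the mean inhibition of all tested compounds plus 3 SD, cut at about 27% in these data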
Ba/F3 V617F tox: lowers viability of Ba/F3 cells expressing EpoR and JAK2V617F; ATP luminescence; inhibition, % at 5.6 µM; hit rate 1.1% among 220,000; AID 1446;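 active = inhibition above the campaign mean plus 3 SD over all tested compounds, cut at about 24% in these data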;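 note: cytokine-independent growth of Ba/F3 cells driven by EpoR plus mutant JAK2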
IEC-6 tox confirm: IEC-6 cytotoxicity, confirmation assay. shares compounds with IEC-6 tox. inhibition, % at 5 µM. hit rate 63% among 1,900. IEC-6 rat intestinal epithelial viability, luminescence
Hits are given with their value; i = inactive; ? = inconclusive; nt = no result shown. An excerpt weighted towards active compounds, which were near 2.2% of everything screened. Cut-off read from the data, not from the text of the source, unless noted: active = inhibition above about 22%; inactive = the rest.

SMILES	KLF5 inh	aSyn 5UTR inh	APP 5UTR inh	IEC-6 tox	BaF3 parental	Ba/F3 V617F tox	IEC-6 tox confirm
CC(=O)N1CCc2c(sc(NC(=O)c3ccc([N+](=O)[O-])o3)c2C#N)C1	i	i	62.2	61.1	31.9	i	62.9
Cc1noc(C)c1COc1cccc(C(=O)NC(C)(C)C)c1	i	i	i	i	i	i	nt
O=c1[nH]c(=O)n([C@H]2C[C@H](O)[C@@H](CO)O2)cc1C(F)(F)F	i	76.5	58.7	84.8	87.6	96.3	80.0
Cc1nnc(NC(=O)CCn2cnc3ccccc3c2=O)s1	i	i	i	i	i	i	nt
COc1ccccc1NC(=S)N(Cc1ccco1)Cc1cc2ccc(C)c(C)c2[nH]c1=O	i	i	nt	77.7	80.6	71.2	53.6
CN(C)S(=O)(=O)c1cccc(NC(=O)COC(=O)c2cc(=O)c3ccccc3o2)c1	i	i	nt	i	i	i	nt
Nc1ccc(-c2nc3ccccc3s2)cn1	i	i	nt	i	nt	nt	nt
Nc1sc(-c2ccccc2)cc1-c1n[nH]c(=S)n1C1CCCCC1	i	i	nt	54.3	56.7	89.2	48.1
COc1ccc2c(c1)C(=O)C(=O)N2CC1COc2ccccc2O1 (configuration not stated)	i	i	nt	83	nt	nt	i
COc1ccccc1NS(=O)(=O)c1ccc(-c2cnc(C3CC3)o2)cc1	i	i	nt	83.8	nt	nt	55.5
COc1ccc(CC(=O)Oc2ccc(F)cc2)cc1	i	i	nt	i	nt	nt	nt
Cc1ccc(C2N=C(N)Nc3nc(=O)c4ccccc4n32)cc1 (configuration not stated)	i	i	nt	i	i	i	nt
O=[N+]([O-])CC(c1ccc(F)cc1)c1c[nH]c2ccccc12 (configuration not stated)	i	i	nt	46.7	nt	nt	29.3
O=C(Nn1cc(C(=O)Nc2ccccc2F)c2ccccc2c1=O)c1cnccn1	i	i	i	51.6	i	i	i
O=S(=O)(c1cnc(Cl)c(Cl)c1)N1CCCc2ccccc21	i	i	i	i	i	i	nt
CCC(=O)NC(c1ccc(OC)cc1)c1c(O)ccc2ccccc12 (configuration not stated)	i	i	i	23.1	i	i	i
Cc1nc(-c2cc(-c3nc(-c4ccc(C(C)(C)C)cc4)no3)no2)cs1	i	i	nt	i	i	i	nt
CC1CCCCN1S(=O)(=O)c1ccc(C(=O)Nc2nnc(-c3ccccc3Cl)o2)cc1 (configuration not stated)	i	i	i	i	i	i	nt
COc1cc2ncnc(NCc3ccccc3F)c2cc1OC	i	i	nt	28.5	nt	nt	33.2
COc1ccc(C(c2c(O)ccc3ccccc23)N2CCOCC2)c(OC)c1 (configuration not stated)	i	i	i	35.0	i	i	i
O=C(C(Cl)Cl)N1c2ccccc2OCC1c1ccccc1 (configuration not stated)	i	i	i	37.4	i	i	i
COc1ccccc1C(=O)NNC(=S)NC(=O)c1cccs1	i	73.2	nt	47.7	nt	nt	28.0
COc1cc(Nc2c3c(nc4ccccc24)CCC3)cc(OC)c1OC	i	i	nt	84.6	nt	nt	58.4
Cc1cc(OC(=O)c2cccc(Br)c2)c([N+](=O)[O-])c(=O)[nH]1	i	i	nt	i	nt	nt	nt
COc1ccc(-n2cc(-c3ccc(Cl)cc3)[nH]c2=S)cc1	i	i	nt	i	i	i	nt
SMILES	KLF5 inh	aSyn 5UTR inh	APP 5UTR inh	IEC-6 tox	BaF3 parental	Ba/F3 V617F tox	IEC-6 tox confirm
COc1ccc2cc(/C=N/NC(=O)c3c(Cl)cnn3C)c(Cl)nc2c1	i	i	i	i	i	i	nt
Cc1ccc(C(=O)Cn2c(C(=O)OCCO)cc3ccccc32)cc1	i	i	nt	26.5	nt	nt	i
CN(C)C(=O)CCCCCCCCC(=O)N(C)C	i	i	nt	i	i	i	nt
COc1ccc(NC(=O)CCCC(=O)OCC(=O)c2cccc(OC)c2)cc1	i	i	nt	i	nt	nt	nt
N#Cc1c(-c2ccccc2)nc(-c2ccccc2)[nH]c1=O	i	i	i	i	i	i	nt
CCc1ccccc1N(C)S(=O)(=O)c1ccc(-c2cc(C)no2)s1	i	i	nt	47	nt	nt	i
C=CCNC(=O)C1CCC(=O)N1S(=O)(=O)c1ccc(C)cc1 (configuration not stated)	i	i	nt	i	nt	nt	nt
CCOc1cc(/C=C2\CN(C)C/C(=C\c3ccc(O)c(OCC)c3)C2=O)ccc1O	i	96.5	nt	88.1	nt	nt	37.6
O=C(CN1C(=O)/C(=C\C=C\c2ccccc2)SC1=S)Nc1ccc(F)cc1	i	i	i	i	i	i	nt
COC(=O)c1cn(C(=O)c2ccc(OC)cc2)c2ccccc12	i	i	nt	51.5	nt	nt	33.9
O=C(NC1CCN(C(=S)Nc2ccc(F)cc2)CC1)c1ccco1	i	i	nt	i	nt	nt	nt
COc1ccc(-c2coc3cc4oc(=O)cc(C)c4cc23)cc1F	i	i	i	i	i	i	nt
O=C(NNC(=O)C1CCCN(S(=O)(=O)c2ccc3ccccc3c2)C1)C1CC1 (configuration not stated)	i	i	i	i	i	i	nt
Nc1nc(-c2cccnc2)nn1C(=O)c1ccccc1Cl	i	i	i	36.1	i	i	i
COc1ccc(OC)c(Nc2c3ccccc3nc3ccccc23)c1	i	i	nt	45.6	nt	nt	i
